# Sampled rows, rich in hits. Any-hit rate of the full collection: about 14%.
# HCMV inh – human cytomegalovirus inhibition; 4.5% of 410,000 active; AID 1259415; activity change, negative = inhibition, % at 57.5 µM; HFF cells, HCMV-luciferase reporter, 72 h; stronger effect = lower value; in the data active = activity change below about -60%; inconclusive = no clear call, values can overlap the other calls; inactive = above about -39%
#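 Steps: HFFs plated, 16 h 37C; compounds added; HCMV-luciferase added to MOI 1 PFU/cell; 72 h 37C; OneGlo reagent, 5 min room temperature; luminescence read, normalized to controls.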
# HCV inhibitor – blocks hepatitis C virus | Huh7.5.1 HCVcc-Cre infection, luciferase reporter, 44 h | Potency, µM (doses to about 41.8 µM), for the others: at the top dose activity change, negative = inhibition, most hits filed as inhibitors | 3.4% of 340,000 active; note: potency is the fitted concentration of half-maximal effect
#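 Cells (1,000/well) were plated 4 h before compound, then infected with HCVcc-Cre virus (~0.5 moi). After 44 h further culture, infection was read as luciferase luminescence following a 15 min substrate incubation at room temperature.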
# Pf growth 96h – inhibits malaria parasite growth, 96 h | P. falciparum luciferase reporter growth, 96 h | Potency, µM (doses to about 28.7 µM), for the others: at the highest dose activity change, negative = inhibition, actives largely listed as inhibitors | 6.9% of 320,000 active; note: potency is the fitted concentration of half-maximal effect
#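 Two-generation exposure (96 h) targets delayed-death phenotype. Reporter parasites carrying integrated firefly luciferase, in red cells at 2% hematocrit and 0.05% parasitemia final, kept at 37 C, 5% CO2; luminescence loss indicates inhibition.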
# MARV entry inh – Marburg virus entry inhibition; Marburg virus pseudotyped entry inhibition, cell reporter; Potency, µM (highest dose often 37.8 µM), without a hit: top-dose activity change, negative = inhibition, most hits filed as inhibitors; 1.8% of 300,000 active; calls by dose curve; tested in HEK293 cells; note: potency is the fitted concentration of half-maximal effect
# Lassa entry inh – Lassa virus entry inhibition; AID 540256; Lassa virus pseudotype entry inhibition, cell reporter; Potency, µM (series often up to 37.9 µM), for the others: at the top dose activity change, negative = inhibition, most hits filed as inhibitors; 1.2% of 300,000 active; calls by dose curve; tested in HEK293 cells; note: potency is the fitted concentration of half-maximal effect; nearly all actives have a fitted effect of over 50% in size
# Pf growth 48h – inhibits P. falciparum growth in the first generation, 48 h; P. falciparum luciferase growth in erythrocytes, 48 h; Potency, µM (doses to about 28.7 µM), for the others: at the top dose activity change, negative = inhibition, hits mostly inhibitors; 5.9% of 310,000 active; note: potency is the fitted concentration of half-maximal effect
#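 Compounds are pin-transferred into medium, infected erythrocytes (2% hematocrit, 0.1% parasitemia final) are added, and plates sit one parasite generation at 37 C in 5% CO2. Detection reagent is then added and luminescence measured.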
# * = called active by the depositor; ? = inconclusive; / = not tested or not shown; + = active, no number; [ ] = remark or other dose. Unless noted, calls come from the whole dose curve; as a rule, active = well fitted inhibition curve with a large enough effect; inconclusive = small, poorly fitted or top-dose-only effect, or another doubt; inactive = no such curve, though single readings can be large or run the other way. % is set by controls: 0 for no effect and ±100 for the full control effect.
SMILES,HCMV inh,HCV inhibitor,Pf growth 96h,MARV entry inh,Lassa entry inh,Pf growth 48h
CCc1ccccc1NC(=O)CNC(=O)c1cc(C2CC2)nc2c1cnn2C(C)C,0,?,-3%,/,/,?
COc1ccc(C(=O)NC(C(=O)NCC2(N3CCCCC3)CCCCC2)C(C)C)cc1 (stereo not given),-76*,20%,-19%,/,/,?
COc1cc(/C=N/NC(=O)Cc2csc(N3CCOCC3)n2)cc(OC)c1O,18,7%,2%,0%,-6%,49%
CCOc1ccc(-n2nc3cc(C)c(NC(=O)c4cc(OCC)c(OCC)c(OCC)c4)cc3n2)cc1,16,/,/,-2%[46.1 µM],1%[46.1 µM],/
COc1ccccc1N1CCN(C(=O)CSc2n[nH]c(-c3ccccc3Cl)n2)CC1,0,/,/,/,-12%[46.1 µM],/
COC(=O)C/C=C/[C@@H](C)[C@@H](Cc1ccccc1Br)OC,/,/,/,-4%[14.2 µM],/,/
CCn1c(C(=O)O)c(CC(=O)Nc2cccc(C(F)(F)F)c2)c2ccccc21,-15,5%,0.74µM*,/,/,-7%
CSc1cnc2c(=O)n(C)c(=O)[nH]c2n1,96,25%,9%,6%,2%,-1%
CCOc1ccc(NC(=O)c2c(C)nn(Cc3ccccc3)c2Cl)cc1,-20,5%,-7%,?,3%,-5%
Cc1ccc(Sc2ccc(N3CCCC(C(=O)Nc4ccc(F)c(Cl)c4)C3)nn2)cc1 (stereo not given),-9,/,/,-4%[46.1 µM],?,/
CNS(=O)(=O)c1cn(CC(=O)Nc2cccc(C(F)(F)F)c2)cc1S(=O)(=O)NC,+,/,/,/,-1%[46.1 µM],/
CCC(C)NS(=O)(=O)c1cccs1 (stereo not given),1,?,-13%,-10%,1%,4%
COC(=O)c1c(NC(=O)c2ccc(S(=O)(=O)N3CCCC(C)C3)cc2)sc2c1CCN(C(C)C)C2 (stereo not given),-30,/,/,/,17%[46.1 µM],/
Cc1ccc(OCc2cc(C(=O)N(C)CCc3ccccn3)no2)cc1C,-4,-6%,-19%,/,/,?
CCNc1nc(ON=C(C)C)nc(N(C)C)n1,25,16%,?,2%,-3%,8.3µM*
COc1cc2cnc(-c3ccccc3)c(-c3cc(OC)c(OC)c(OC)c3)c2cc1OC,17,13µM*,3.7µM*,/,/,10µM*
COC(=O)C/C=C/[C@@H](C)[C@H](NC(=O)OCC(Cl)(Cl)Cl)c1ccc2ccccc2c1,/,/,/,-18%[14.2 µM],/,/
COCCN1C(=O)C(=O)/C(=C(/O)c2ccc(C)cc2)C1c1ccccn1 (stereo not given),-17,10%,3.3µM*,4%[46.1 µM],?,-3%
O=C(Cc1c(F)cccc1Cl)Nc1nccs1,-15,11%,15µM*,25%,26%,6%
COCC(=O)N(CCc1ccccc1)Cc1cc2cc(C)ccc2nc1Cl,-14,-5%,0%,/,/,-39%
O=[N+]([O-])c1oc2ccc3ccccc3c2c1CCO,-102*,?,/,?,-22%[46.1 µM],/
O=C(NCc1cccnc1)c1nn(-c2ccc(F)cc2)nc1CO,21,/,/,-14%[46.1 µM],22%[46.1 µM],/
O=C(Nc1nc(-c2ccccn2)cs1)c1ccc(F)c(S(=O)(=O)N2CCOCC2)c1,-97*,3.5µM*,0.83µM*,/,/,1.5µM*
Cc1cccc(NC(=O)CSc2nc3c(oc4ccccc43)c(=O)n2C(C)C)c1,-24,/,/,?,/,/
O=S(=O)(c1ccc(N=C2NN=C(c3cc(F)ccc3F)CS2)cc1)N1CCOCC1,-99*,22µM*,?,5µM*,13µM*,2.3µM*
SMILES,HCMV inh,HCV inhibitor,Pf growth 96h,MARV entry inh,Lassa entry inh,Pf growth 48h
CC(=O)Oc1ccc2c(C)cc(=O)[nH]c2c1,-23,6%,19%,-1%,0%,1%
CCOC(=O)c1c(NC(=O)c2ccc(OC)cc2)sc2c1CCCCC2,4,/,/,/,-17%[46.1 µM],/
COc1ccc(OC)c2sc(N3CCN(C(=O)c4ccc([N+](=O)[O-])s4)CC3)nc12,-12,?,-91%,-7%,-15%,?
CCc1ccc(C(=O)c2cn(CC(=O)Nc3cccc(OC)c3)c3ccc(OC)cc3c2=O)cc1,-13,/,2.9µM*,?,-24%[46.1 µM],12µM*
COc1ccc(-c2cc(C(F)(F)F)n3ncc(C(=O)N4CCc5ccccc5C4)c3n2)cc1,-19,3%,25%,-25%[46.1 µM],2%,9.3µM*
C(=N\c1nc2ccccc2[nH]1)/c1cccs1,69,/,10µM*,13%,35%[14.3 µM],29%
